Compound activity deposited in PubChem BioAssay by National Center for Advancing Translational Sciences (NCATS).
An excerpt weighted towards active compounds, which were near 15% of everything screened.
TDP1 cell noCPT – qHTS for Inhibitors of human tyrosyl-DNA phosphodiesterase 1 (TDP1): qHTS in cells in absence of CPT; Potency, µM (highest dose often 46.2 µM), without a hit: top-dose activity change, negative = growth inhibition, usual class: inhibitors; hit rate 15% among 420,000; DT40 Tdp1-/- hTDP1 cells, no CPT, ATP luminescence, 48 h; further: nearly all actives have a fitted effect of over 55% in size
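DT40 Tdp1-/-;hTDP1 cells, no CPT (DMSO vehicle only), 400 cells/well; compounds pin-transferred; ≥48 hr, 37 °C; CellTiter-Glo 30 min RT dark, luminescence read.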
ELG1 DNA repair – ELG1-dependent DNA repair inhibition; HEK293T ELG1-luciferase reporter, luminescence, 16 h; DNA damage induced by 5-fluorouridine; Potency, µM (doses to about 46.1 µM), for the others: at the top dose activity change, negative = inhibition, usual class: inhibitors; hit rate 2.3% among 330,000; AID 504467; further: nearly all actives have a fitted effect of over 55% in size
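DMSO vehicle served as the neutral condition. Each well held 2,000 cells given 5-fluorouridine plus compound; after 16 hr at 37 °C/5% CO2, ONE-Glo was added and luciferase measured 30 min later.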
ALOX12 inh – blocks human arachidonate 12S-lipoxygenase. P18054. purified 12hLO, xylenol orange hydroperoxide absorbance. Potency, µM (series often up to 108 µM), inactives show top-dose activity change, negative = inhibition, hits mostly inhibitors. hit rate 1.1% among 580,000
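Purified human 12hLO at 150 nM in 25 mM Hepes, 0.01% Triton X-100, pH 7.0, preincubated 15 min at room temperature with compound. Reaction started with 40 uM arachidonic acid, 30 min at room temperature. Hydroperoxide measured by Fe-xylenol orange, 573/405 nm absorbance ratio.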
RORg inh – ROR gamma (mouse) transcription inhibition | Potency, µM (doses to about 53.6 µM), without a hit: at the top dose activity change, negative = inhibition, most hits filed as inhibitors | P51450 | Drosophila S2 Gal4-RORgamma UAS-luciferase reporter, 20 h | AID 2551 | hit rate 5.4% among 310,000; further: nearly all actives have a fitted effect of over 60% in size
Target sequence (P51450 whole entry, looked up, the tested form may be a part): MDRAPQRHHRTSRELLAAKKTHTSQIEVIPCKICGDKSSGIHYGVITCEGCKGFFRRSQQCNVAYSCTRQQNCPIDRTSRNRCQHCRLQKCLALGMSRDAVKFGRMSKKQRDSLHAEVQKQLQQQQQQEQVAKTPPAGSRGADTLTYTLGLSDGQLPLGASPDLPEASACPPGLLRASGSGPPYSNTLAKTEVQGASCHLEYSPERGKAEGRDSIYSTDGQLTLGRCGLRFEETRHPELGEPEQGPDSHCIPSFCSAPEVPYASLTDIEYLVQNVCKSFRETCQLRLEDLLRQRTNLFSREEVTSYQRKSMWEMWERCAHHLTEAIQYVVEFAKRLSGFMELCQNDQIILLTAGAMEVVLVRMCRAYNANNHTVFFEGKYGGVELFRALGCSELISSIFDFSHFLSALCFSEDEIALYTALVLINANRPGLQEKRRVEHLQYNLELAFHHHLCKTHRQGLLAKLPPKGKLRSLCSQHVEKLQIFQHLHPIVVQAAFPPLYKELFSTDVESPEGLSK
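Luciferase reporter read in Schneider cells carrying Gal4-RORγ (mouse) and UAS-Photinus luciferase; cells given compound 1 h before 700 uM copper sulfate induction, then incubated 20 h at ambient temperature.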
Gal4-VP16 FLuc – inhibits Gal4-VP16 luciferase reporter, ROR gamma counter-screen; AID 2546; Potency, µM (doses to about 53.6 µM), for inactives: at the top dose activity, negative = inhibition, usual class: inhibitors; hit rate 3.5% among 310,000; Drosophila S2 Gal4-VP16 UAS-luciferase, luminescence, 20 h;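 further: Gal4-VP16 expression switched on by copper sulfate through the metallothionein promoter; nearly all actives have a fitted effect of over 50% in size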
TDP1 cell CPT – growth inhibition of DT40 Tdp1-/-;hTDP1 cells with camptothecin (screen for TDP1 inhibitors) | AID 686979 | chicken DT40 Tdp1-/-;hTDP1 cells + 20 nM CPT, ATP luminescence, 48 h | Potency, µM (doses to about 46.2 µM), for the others: at the top dose activity change, negative = growth inhibition, most hits filed as inhibitors | hit rate 12% among 420,000; further: nearly all actives have a fitted effect of over 55% in size
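Chicken DT40 Tdp1-/- cells complemented with human TDP1, 400 cells/well, exposed to compounds plus 20 nM camptothecin for at least 48 h at 37 C; viability read as ATP content by CellTiter-Glo luminescence.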
* hit, by the source's call; ? = inconclusive; . = no result shown; [ ] = another dose, or the depositor's remark. The call rests on the fitted dose curve; in most records, active means well fitted curve in the direction sought with a large enough effect; inconclusive means small, poorly fitted or top-dose-only effect, or another doubt; inactive means no such curve, though single readings can be large; an effect the other way counts as inactive or inconclusive. On the % scale 0 is the no-effect control and ±100 the full control effect; potency means the concentration at half of the fitted maximal effect.

SMILES | TDP1 cell noCPT | ELG1 DNA repair | ALOX12 inh | RORg inh | Gal4-VP16 FLuc | TDP1 cell CPT
COc1ccc(C2(C(=O)NCCCN3CCOCC3)CCOCC2)cc1 | 8% | 3% | -44% | 3.5µM* | -5% | -5%
CC(Cn1cccn1)NC(=O)N1CCN(Cc2cccs2)CC1 (stereo not given) | . | . | 23% | . | . | .
Cc1cc(C)n(CCC(=O)N/N=C/c2c(O)ccc3ccccc23)n1 | 4.6µM* | 3.7µM* | ? | 1.1µM* | ? | 5.8µM*
CCCCc1nn(-c2cc(Cl)ccc2OC)c2c1C(=O)CC(C)(C)C2 | 21µM* | -14% | -9% | -9% | 2% | 12µM*
CCCN(CCC)S(=O)(=O)N1CCCC(c2nncn2C)C1 (stereo not given) | . | . | -5% | . | . | .
COc1ccc(C(=O)Nn2c(SCC(=O)N3CCC(C)CC3)nc3ccccc3c2=O)cc1 | -21% | ? | 0% | 10µM* | 10µM* | -17%
CCCC(=O)Nc1ccc2nc(SCC(=O)N3CCOCC3)sc2c1 | ? | . | -22% | . | . | ?
Cn1c(=O)oc2cc(S(=O)(=O)NCc3ccncc3)ccc21 | 8.2µM* | ? | ? | 12% | ? | 8.2µM*
COCCCNC(=O)C1CCN(c2nn3cc(-c4ccc(F)cc4)nc3s2)CC1 | ? | . | -19% | . | . | ?
COc1cc(OC)cc(C(=O)NCC(=O)N2CCN(S(=O)(=O)c3ccccc3F)CC2)c1 | 3% | 7% | ? | . | . | -19%
CN1CCN(C(=O)c2ccc(Cl)c(S(=O)(=O)N3CCCCC3)c2)CC1 | -12% | -17% | 0% | -22% | -6% | -15%
CN(C)C(=O)CCc1ccc2c3c([nH]c2c1)[C@]1(C)[C@@H](C(=O)N2CCCCC2)C[C@H](CC(=O)NCC24CC5CC(CC(C5)C2)C4)C(=O)N1CC3 | 13µM* | ? | -2% | . | . | 9.2µM*
S=C(NNC(=S)Nc1ccc(Cl)cc1)NNc1ccccc1 | 16µM* | . | 45µM* | . | . | 15µM*
CCOc1cc(C(=O)Nc2ccc3c(c2)OCO3)ccc1OC(F)F | 11µM* | ? | 7% | ? | ? | 15µM*
Cc1cccc(C(=O)N2c3ncnn3C3(CCCCC3)[C@@H]3CCCC[C@@H]32)c1 | 23µM* | . | -29% | . | . | ?
CCc1cccc2c1NC(=O)C2(O)CC(=O)c1ccc(Cl)cc1 (stereo not given) | . | . | -51% | . | . | .
O=C1OC[C@H]2CCCN2C(=O)[C@@H](CC(=O)N(CCO)Cc2ccccc2)C/C=C\CC[C@@H]1Cc1ccc(F)cc1 | 21µM* | ? | -29% | . | . | 18µM*
COc1ccc(/C=N/NC(=O)c2ccn[nH]2)cc1COc1ccc(F)cc1 | ? | -7% | 60%[57.4 µM] | 19% | -7% | 16µM*
O=c1c2cnn(-c3ccccc3)c2nc(-c2ccco2)n1-c1ccccc1 | 21µM* | 6.3µM* | -14% | ? | -15% | ?
COCCn1c(SCC(=O)N2CCC(C)CC2)nc2ccccc2c1=O | ? | -2% | -21% | -4% | 1% | ?
COc1ccc(C(C)NC(=O)COc2ccc(NC(=O)C3CC3)cn2)cc1 (stereo not given) | . | . | 45% | . | . | .
CC(C)CCN(C1CCOCC1)C1CCN(C(=O)c2ccc(F)cc2)CC1 | . | . | 45% | . | . | .
O=C(Nc1ccc(Cl)cc1)N1CCC(CN2CCCCCC2)CC1 | 23µM* | . | -25% | . | . | ?
O=C1CCN(S(=O)(=O)c2ccccc2)CCCN(C(=O)CN2CCOCC2)CCN1 | . | . | 28% | . | . | .
Cc1cc(C)nc(/N=C(\N)Nc2ccc(OCc3ccccc3)cc2)n1 | 12µM* | -7% | ? | 21% | ? | 12µM*
SMILES | TDP1 cell noCPT | ELG1 DNA repair | ALOX12 inh | RORg inh | Gal4-VP16 FLuc | TDP1 cell CPT
COc1cccc(C(O)c2nc(-c3ccc(F)cc3OC)cs2)c1 (stereo not given) | ? | . | -3% | . | . | -18%
COc1cccc(CN2CCN(Cc3cc(OC)c(OC)c(OC)c3)CC2)c1OC | ? | -11% | ? | 4% | -14% | ?
CCN1CNC(=S)N(C(C)c2ccccc2)C1 (stereo not given) | -22% | 7% | -23% | 10µM* | 13µM* | -20%
COc1ccc(-c2cn3c(n2)sc2cc(C(=O)Nc4ccc(C)c(Cl)c4)ccc23)cc1 | 5% | . | -18% | . | . | -2%
S=c1[nH]nc(Cc2cccs2)n1-c1cccc2ccccc12 | ? | 13% | ? | 4µM* | ? | -4%
CC1Cc2ccccc2N1C(=O)CSc1nnc(-c2ccc(S(=O)(=O)N3CCCC3)cc2)o1 (stereo not given) | 16µM* | ? | 0% | -3% | 1% | ?
CC(C)OC(=O)c1nc2ccccc2nc1N1CCN(c2ccc(F)cc2)CC1 | . | . | -44% | . | . | .
COc1ccc(/C(C)=N/NC(=O)Cc2ccc(Cl)cc2)cc1 | -8% | 13% | -10% | 3%[1.91 µM] | 0% | 11%
COc1ccc(NC(=O)c2ccccc2NC(=O)CN2CCCCCC2)cc1 | -26% | 0% | 8% | . | . | ?
O=C1OC[C@@H]2CCN(C3CCC3)Cc3ccc(F)cc3N12 | . | . | 8%[176 µM] | . | . | .
Cc1ccc2c(c1)C(c1ccccc1)=Nc1ccc(C)cc1C(c1ccccc1)=N2 | . | . | -58% | . | . | .
CCCCCCCC(=O)N/N=C/C(C)=N/NC(=O)CCCCCCC | . | . | -41% | . | . | .
Cc1cccc(NC(=O)CSc2nc3ccc(NC(=O)c4ccccc4)cc3s2)c1 | 6.5µM* | . | -3% | . | . | 8.2µM*
Cc1cccc2c1NC(=O)C2(O)c1c(C)[nH]c2ccccc12 (stereo not given) | . | . | -50% | . | . | .
COc1cccc(C(c2nnnn2C(C)(C)C)N2CCN(C/C=C/c3ccccc3)CC2)c1OC (stereo not given) | 16µM* | . | -8% | . | . | ?
O=C(CSc1nnnn1C1CC1)Nc1ccc(CN2CCCC2)cc1 | . | . | 10% | . | . | .
Cc1csc(NC(=O)C(C)Sc2nnc(-c3ccco3)n2CC(C)C)n1 (stereo not given) | . | . | 19% | . | . | .
CCc1ccc(NC(=O)C2CCCN2S(=O)(=O)c2ccc3c(c2)CCCC(=O)N3)cc1 (stereo not given) | 18µM* | . | -20% | . | . | 16µM*
O=C(Nc1ccc(F)cc1)NC1CCCCC1 | -6% | ? | 1% | 4% | 1% | -9%
O=C(CS(=O)(=O)c1ccc2ccccc2c1)c1ccc(Cl)cc1 | . | . | -51% | . | . | .
